Source: the supplement of paper PMC10849652
Targets with a hit are over-represented here; the source holds about 8,800 in all. About 0.5% of all pairs of compound and target were hits.

Experiments:
Assay in all cases: log2 fold change, soluble protein after heating vs DMSO (PISA); higher = thermal stabilisation; K562 lysate, 10 uM; active = over 0.2 and 3.5 SD of the protein, either way, in both replicates (recomputed)
nilotinib = compound: Cc1cn(-c2cc(NC(=O)c3ccc(C)c(Nc4nccc(-c5cccnc5)n4)c3)cc(C(F)(F)F)c2)cn1 [nilotinib]
Outline: (§1)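 Thermal stability, expressed as log-two fold change relative to solvent controls, is given from duplicates. Crude K562 extract in PBS pH 7.4 with 1 mM MgCl2, at 1 mg/mL protein, was treated with 10 μM compound for 30 min and heated in aliquots for 3 min across 48°C-58°C. After pooling, adjustment to 0.5% NP-40 at 4°C and centrifugation at 21,000xg for 90 min, supernatant protein was measured by TMTpro 16plex LC-MS/MS with channel sums equalised.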

[1] = compound: Cc1nc(Nc2n[nH]c3c2CN(C(=O)N[C@H](CN(C)C)c2ccccc2)C3(C)C)c2sccc2n1
Outline: as §1

dasatinib = compound: Cc1nc(Nc2ncc(C(=O)Nc3c(C)cccc3Cl)s2)cc(N2CCN(CCO)CC2)n1 [dasatinib]
Outline: as §1

[2] = compound: Cc1ncc(-c2ccnc(Nc3ccc(S(C)(=O)=O)cc3)n2)n1C(C)C
Outline: as §1

[3] = compound: Cn1cc(-c2ccc3c(c2)CCN3C(=O)Cc2cccc(C(F)(F)F)c2)c2c(N)ncnc21
Outline: as §1

quisinostat = compound: Cn1cc(CNCC2CCN(c3ncc(C(=O)NO)cn3)CC2)c2ccccc21 [quisinostat]
Outline: as §1

tipifarnib = compound: Cn1cncc1[C@@](N)(c1ccc(Cl)cc1)c1ccc2c(c1)c(-c1cccc(Cl)c1)cc(=O)n2C [tipifarnib]
Outline: as §1

[4] = compound: NC(=O)Nc1cc(-c2cccc(F)c2)sc1C(=O)N[C@H]1CCCNC1
Outline: as §1

[5] = compound: NC(=O)c1cnc(N[C@@H]2CCCC[C@@H]2N)nc1Nc1cccc(-n2nccn2)c1
Outline: as §1

[6] = compound: NC1(c2ccc(-c3nc4ccn5c(=O)[nH]nc5c4cc3-c3ccccc3)cc2)CCC1
Outline: as §1

Measured: log2 fold change

LPCAT1 (UniProt Q8NF37)
Chain of UniProt Q8NF37 (Q8NF37 whole entry, looked up): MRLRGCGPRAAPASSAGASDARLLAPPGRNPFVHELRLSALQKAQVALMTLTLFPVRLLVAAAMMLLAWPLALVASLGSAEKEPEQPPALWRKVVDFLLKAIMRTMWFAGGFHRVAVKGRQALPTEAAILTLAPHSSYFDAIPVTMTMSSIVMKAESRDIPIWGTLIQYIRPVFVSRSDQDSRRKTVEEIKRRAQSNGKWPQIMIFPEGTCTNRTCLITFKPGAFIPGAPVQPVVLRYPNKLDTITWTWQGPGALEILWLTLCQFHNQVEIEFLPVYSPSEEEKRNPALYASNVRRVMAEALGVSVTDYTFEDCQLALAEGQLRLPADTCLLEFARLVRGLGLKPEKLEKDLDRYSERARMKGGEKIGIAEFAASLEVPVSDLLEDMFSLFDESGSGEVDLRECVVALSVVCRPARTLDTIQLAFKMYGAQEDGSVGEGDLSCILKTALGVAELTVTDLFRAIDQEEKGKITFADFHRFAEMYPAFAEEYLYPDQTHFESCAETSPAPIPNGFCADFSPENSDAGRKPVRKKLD
inactive: nilotinib -0.039 | [1] 0.015 | dasatinib -0.084 | [2] 0.014 | [3] -0.045 | quisinostat 0.016 | tipifarnib 0.046 | [4] 0.008 | [5] 0.053 | [6] 0.033

MARCHF6 (UniProt O60337)
Chain of UniProt O60337 (O60337 whole entry, looked up): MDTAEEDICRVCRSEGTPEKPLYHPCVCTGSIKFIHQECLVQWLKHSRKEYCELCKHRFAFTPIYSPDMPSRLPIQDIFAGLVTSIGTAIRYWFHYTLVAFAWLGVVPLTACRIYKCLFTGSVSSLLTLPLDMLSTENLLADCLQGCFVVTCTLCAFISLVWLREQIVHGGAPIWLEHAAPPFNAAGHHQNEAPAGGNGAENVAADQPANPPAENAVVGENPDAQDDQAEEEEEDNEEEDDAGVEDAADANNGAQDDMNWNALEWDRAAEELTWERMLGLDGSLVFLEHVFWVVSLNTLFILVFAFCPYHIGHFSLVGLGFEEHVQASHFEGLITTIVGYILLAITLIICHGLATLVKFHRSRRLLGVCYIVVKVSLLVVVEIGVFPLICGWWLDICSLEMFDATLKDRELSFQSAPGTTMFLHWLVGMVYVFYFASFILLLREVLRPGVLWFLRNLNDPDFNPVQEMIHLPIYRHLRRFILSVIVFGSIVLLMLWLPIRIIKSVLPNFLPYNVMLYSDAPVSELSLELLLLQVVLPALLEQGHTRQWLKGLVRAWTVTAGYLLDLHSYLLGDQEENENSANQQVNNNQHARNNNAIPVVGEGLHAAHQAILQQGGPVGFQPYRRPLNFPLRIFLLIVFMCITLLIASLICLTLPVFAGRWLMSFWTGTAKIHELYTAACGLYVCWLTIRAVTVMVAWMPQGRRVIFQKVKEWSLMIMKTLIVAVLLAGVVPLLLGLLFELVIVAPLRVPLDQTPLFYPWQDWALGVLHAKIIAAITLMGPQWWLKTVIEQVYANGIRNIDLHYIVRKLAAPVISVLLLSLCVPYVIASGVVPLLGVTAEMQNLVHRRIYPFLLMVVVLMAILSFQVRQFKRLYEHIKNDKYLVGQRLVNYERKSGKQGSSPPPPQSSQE
inactive: nilotinib 0.164 | [1] -0.024 | dasatinib -0.136 | [2] 0.04 | [3] -0.169 | quisinostat -0.085 | tipifarnib -0.179 | [4] -0.025 | [5] -0.023 | [6] -0.008

LYSMD3 (UniProt Q7Z3D4)
Chain of UniProt Q7Z3D4 (Q7Z3D4 whole entry, looked up): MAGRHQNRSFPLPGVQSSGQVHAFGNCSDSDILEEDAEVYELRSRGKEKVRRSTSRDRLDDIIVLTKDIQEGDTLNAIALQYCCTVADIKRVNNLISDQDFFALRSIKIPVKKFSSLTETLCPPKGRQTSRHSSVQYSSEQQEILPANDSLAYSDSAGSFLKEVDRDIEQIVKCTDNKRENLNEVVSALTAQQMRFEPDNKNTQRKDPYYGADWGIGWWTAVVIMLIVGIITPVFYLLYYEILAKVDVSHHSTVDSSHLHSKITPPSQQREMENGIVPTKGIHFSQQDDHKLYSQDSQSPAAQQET
inactive: nilotinib -0.096 | [1] -0.293 | dasatinib -0.083 | [2] 0.171 | [3] -0.068 | quisinostat -0.037 | [4] -0.022 | [5] 0.057 | [6] 0.023
active: tipifarnib 0.352

MAPKAPK5 (UniProt Q8IW41)
active: [4] 0.519
inactive: nilotinib -0.003 | [1] 0.056 | dasatinib 0.011 | [2] 0.064 | [3] 0.024 | quisinostat -0.222 | tipifarnib -0.065 | [5] -0.006 | [6] -0.006

LIMS1 isoform 3 (UniProt P48059)
active: quisinostat 0.255
inactive: nilotinib 0.076 | [1] 0.035 | dasatinib 0.017 | [2] 0.104 | [3] 0.018 | tipifarnib 0.002 | [4] -0.065 | [5] -0.007 | [6] 0.001

MAD2L2 (UniProt Q9UI95)
inactive: nilotinib 0.031 | [1] -0.029 | dasatinib -0.064 | [2] 0.006 | [3] -0.035 | quisinostat -0.231 | tipifarnib -0.015 | [4] 0.064 | [5] 0.117 | [6] -0.065

MRPL30 isoform 2 (UniProt Q8TCC3)
inactive: nilotinib -0.048 | [1] -0.066 | dasatinib -0.038 | [2] 0.047 | [3] 0.03 | quisinostat -0.13 | tipifarnib 0.052 | [4] -0.007 | [5] 0 | [6] 0.039

LYAR (UniProt Q9NX58)
Chain of UniProt Q9NX58 (Q9NX58 whole entry, looked up): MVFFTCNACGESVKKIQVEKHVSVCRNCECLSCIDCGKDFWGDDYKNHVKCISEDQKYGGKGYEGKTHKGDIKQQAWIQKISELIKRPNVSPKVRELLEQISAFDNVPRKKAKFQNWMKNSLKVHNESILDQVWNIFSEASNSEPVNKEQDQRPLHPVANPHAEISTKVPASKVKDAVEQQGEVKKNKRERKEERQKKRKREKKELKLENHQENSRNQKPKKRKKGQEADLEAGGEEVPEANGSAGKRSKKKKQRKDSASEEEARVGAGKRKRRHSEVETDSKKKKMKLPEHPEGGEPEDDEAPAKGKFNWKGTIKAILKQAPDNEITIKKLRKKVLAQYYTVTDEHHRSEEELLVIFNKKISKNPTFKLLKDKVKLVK
inactive: nilotinib 0.01 | [1] -0.021 | dasatinib 0.002 | [2] 0.005 | [3] 0.014 | quisinostat 0.003 | tipifarnib 0 | [4] -0.002 | [5] -0.016 | [6] -0.012

MARK2 (UniProt E9PC69)
inactive: nilotinib 0.019 | [1] 0.034 | dasatinib -0.03 | [2] 0.012 | [3] -0.047 | quisinostat 0.031 | tipifarnib -0.019 | [4] -0.065 | [5] 0.002 | [6] -0.183

MORC3 (UniProt Q14149)
inactive: nilotinib 0.001 | [1] 0.012 | dasatinib 0.006 | [2] -0.015 | [3] 0.046 | quisinostat -0.018 | tipifarnib -0.01 | [4] 0.037 | [5] -0.017 | [6] -0.004

KLC1 isoform 6 (UniProt Q07866)
Chain of UniProt Q07866 (Q07866 whole entry, looked up): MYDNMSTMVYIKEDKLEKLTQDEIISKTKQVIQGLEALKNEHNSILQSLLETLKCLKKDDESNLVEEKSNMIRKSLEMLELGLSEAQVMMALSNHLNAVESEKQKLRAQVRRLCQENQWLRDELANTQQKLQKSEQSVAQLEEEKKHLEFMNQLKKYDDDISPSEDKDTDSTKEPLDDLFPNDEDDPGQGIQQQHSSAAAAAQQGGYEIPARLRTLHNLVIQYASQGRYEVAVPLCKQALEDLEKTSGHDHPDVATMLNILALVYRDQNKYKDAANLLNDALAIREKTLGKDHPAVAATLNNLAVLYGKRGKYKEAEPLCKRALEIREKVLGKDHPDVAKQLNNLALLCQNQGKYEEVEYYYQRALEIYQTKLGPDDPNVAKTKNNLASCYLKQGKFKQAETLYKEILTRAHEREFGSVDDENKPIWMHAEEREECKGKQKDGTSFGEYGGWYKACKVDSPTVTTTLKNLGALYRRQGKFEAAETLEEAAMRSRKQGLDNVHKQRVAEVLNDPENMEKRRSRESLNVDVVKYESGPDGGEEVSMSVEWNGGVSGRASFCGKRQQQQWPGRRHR
inactive: nilotinib 0.009 | [1] -0.017 | dasatinib -0.021 | [2] -0.009 | [3] 0.009 | quisinostat -0.014 | tipifarnib -0.005 | [4] -0.014 | [5] 0.002 | [6] 0.017

KNOP1 (UniProt Q1ED39)
inactive: nilotinib -0.09 | [1] 0.055 | dasatinib -0.028 | [2] -0.095 | [3] -0.001 | quisinostat -0.169 | tipifarnib -0.01 | [4] 0.007 | [5] 0.048 | [6] -0.062

MAP7D3 (UniProt Q8IWC1)
Chain of UniProt Q8IWC1 (Q8IWC1 whole entry, looked up): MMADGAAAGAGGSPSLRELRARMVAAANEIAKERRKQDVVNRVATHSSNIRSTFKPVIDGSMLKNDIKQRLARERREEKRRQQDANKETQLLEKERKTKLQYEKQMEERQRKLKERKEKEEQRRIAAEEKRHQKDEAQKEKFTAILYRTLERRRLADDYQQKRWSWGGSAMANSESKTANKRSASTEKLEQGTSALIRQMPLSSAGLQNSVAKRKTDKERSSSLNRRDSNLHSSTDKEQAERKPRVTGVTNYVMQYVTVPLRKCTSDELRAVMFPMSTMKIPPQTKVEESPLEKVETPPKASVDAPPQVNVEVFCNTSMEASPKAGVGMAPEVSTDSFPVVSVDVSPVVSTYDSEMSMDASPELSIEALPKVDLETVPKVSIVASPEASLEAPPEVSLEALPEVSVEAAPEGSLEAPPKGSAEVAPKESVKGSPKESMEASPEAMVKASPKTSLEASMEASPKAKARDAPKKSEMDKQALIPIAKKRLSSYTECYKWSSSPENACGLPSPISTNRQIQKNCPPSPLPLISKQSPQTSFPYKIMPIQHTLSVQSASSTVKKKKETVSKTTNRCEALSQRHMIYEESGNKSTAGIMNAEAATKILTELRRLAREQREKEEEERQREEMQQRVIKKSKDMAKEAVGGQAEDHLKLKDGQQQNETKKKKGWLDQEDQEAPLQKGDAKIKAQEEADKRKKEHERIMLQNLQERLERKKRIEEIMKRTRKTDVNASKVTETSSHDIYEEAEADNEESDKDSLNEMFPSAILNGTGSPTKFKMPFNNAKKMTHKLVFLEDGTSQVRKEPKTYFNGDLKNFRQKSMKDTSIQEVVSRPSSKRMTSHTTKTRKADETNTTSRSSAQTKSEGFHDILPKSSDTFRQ
inactive: nilotinib -0.012 | [1] -0.01 | dasatinib 0.03 | [2] -0.037 | [3] 0.029 | quisinostat -0.101 | tipifarnib 0.014 | [4] 0.003 | [5] -0.016 | [6] 0.005

LAP3 (UniProt P28838)
inactive: nilotinib 0.045 | [1] -0.006 | dasatinib -0.047 | [2] 0.016 | [3] -0.123 | quisinostat -0.192 | tipifarnib -0.008 | [4] 0.049 | [5] 0.009 | [6] -0.137

KIF4B (UniProt Q2VIQ3)
inactive: nilotinib -0.016 | [1] 0.034 | dasatinib -0.013 | [2] 0.049 | [3] 0.096 | quisinostat -0.08 | tipifarnib -0.009 | [4] 0.037 | [5] 0.045 | [6] -0.078

MAP4 (UniProt E7EVA0)
inactive: nilotinib 0.073 | [1] 0.021 | dasatinib -0.009 | [2] 0.046 | [3] 0.057 | tipifarnib -0.031 | [4] 0.024 | [5] 0.016 | [6] -0.1
active: quisinostat -0.271

LLGL1 (UniProt Q15334)
inactive: nilotinib 0 | [1] 0.149 | dasatinib -0.011 | [2] 0.052 | [3] 0.016 | quisinostat -0.046 | tipifarnib -0.077 | [4] 0.159 | [5] 0.053 | [6] 0.075

LSM8 (UniProt O95777)
inactive: nilotinib 0.132 | [1] 0 | dasatinib 0.012 | [2] 0.045 | [3] 0.004 | quisinostat -0.043 | tipifarnib 0.048 | [4] -0.02 | [5] -0.035 | [6] 0.033

LAMP1 (UniProt P11279)
Chain of UniProt P11279 (P11279 whole entry, looked up): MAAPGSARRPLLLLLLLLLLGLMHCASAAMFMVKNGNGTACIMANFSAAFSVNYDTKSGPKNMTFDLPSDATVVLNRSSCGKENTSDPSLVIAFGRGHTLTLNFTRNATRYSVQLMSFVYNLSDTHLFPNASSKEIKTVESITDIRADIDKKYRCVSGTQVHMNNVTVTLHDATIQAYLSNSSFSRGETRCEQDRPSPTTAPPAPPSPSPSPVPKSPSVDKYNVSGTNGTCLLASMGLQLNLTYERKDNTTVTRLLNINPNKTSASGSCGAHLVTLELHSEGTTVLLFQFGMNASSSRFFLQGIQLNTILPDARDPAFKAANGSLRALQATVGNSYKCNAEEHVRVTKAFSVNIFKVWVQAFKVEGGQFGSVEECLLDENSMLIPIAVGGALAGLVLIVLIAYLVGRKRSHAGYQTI
inactive: nilotinib 0.021 | [1] -0.033 | dasatinib -0.058 | [2] 0.002 | [3] -0.036 | quisinostat -0.113 | tipifarnib -0.012 | [4] 0.016 | [5] -0.003 | [6] -0.017

MICU2 (UniProt Q8IYU8)
inactive: nilotinib -0.052 | [1] 0.02 | dasatinib -0.026 | [2] 0.048 | [3] -0.015 | quisinostat -0.03 | tipifarnib -0.043 | [4] 0.07 | [5] 0.105 | [6] -0.009

KNL1 (UniProt Q8NG31)
inactive: nilotinib 0.011 | [1] -0.004 | dasatinib -0.014 | [2] 0.02 | [3] 0.012 | quisinostat -0.048 | tipifarnib -0.06 | [4] 0.023 | [5] 0.024 | [6] -0.001

MRPL35 (UniProt Q9NZE8)
inactive: nilotinib 0.05 | [1] -0.027 | dasatinib 0.062 | [2] 0.049 | [3] -0.028 | quisinostat 0.004 | tipifarnib -0.037 | [4] -0.034 | [5] -0.007 | [6] 0.056

KIF2A isoform 4 (UniProt O00139)
inactive: nilotinib 0.021 | [1] -0.015 | dasatinib -0.022 | [2] -0.02 | [3] 0.042 | quisinostat -0.005 | tipifarnib 0.015 | [4] 0.021 | [5] 0.017 | [6] 0.006

MACO1 (UniProt Q8N5G2)
inactive: nilotinib -0.003 | [1] 0.017 | dasatinib -0.092 | [2] 0.066 | [3] 0.004 | quisinostat 0.042 | tipifarnib 0.042 | [4] 0.033 | [5] -0.02 | [6] 0.054

MRPL15 (UniProt Q9P015)
inactive: nilotinib 0.011 | [1] -0.034 | dasatinib 0.004 | [2] -0.028 | [3] -0.008 | quisinostat -0.022 | tipifarnib 0.012 | [4] 0.005 | [5] 0.012 | [6] -0.181

MAPK14 (UniProt Q16539)
Chain of UniProt Q16539 (Q16539 whole entry, looked up): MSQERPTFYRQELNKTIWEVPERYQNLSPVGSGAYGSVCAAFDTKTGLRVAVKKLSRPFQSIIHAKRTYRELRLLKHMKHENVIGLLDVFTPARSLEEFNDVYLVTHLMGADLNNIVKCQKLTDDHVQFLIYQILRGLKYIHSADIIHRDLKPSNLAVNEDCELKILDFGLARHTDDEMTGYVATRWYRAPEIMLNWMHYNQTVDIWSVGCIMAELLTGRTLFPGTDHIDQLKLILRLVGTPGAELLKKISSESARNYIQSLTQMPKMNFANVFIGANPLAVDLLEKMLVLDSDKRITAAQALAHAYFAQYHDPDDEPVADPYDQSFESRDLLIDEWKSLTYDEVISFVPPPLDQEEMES
inactive: nilotinib 0.563 | [1] 0.038 | [2] 0.069 | [3] -0.029 | quisinostat -0.025 | tipifarnib -0.137 | [4] -0.012 | [5] -0.005 | [6] -0.042
active: dasatinib 0.984

MRPL27 (UniProt Q9P0M9)
inactive: nilotinib -0.112 | [1] 0.027 | dasatinib 0.089 | [2] -0.039 | [3] 0.091 | quisinostat -0.012 | tipifarnib 0.015 | [4] -0.006 | [5] 0.072 | [6] -0.064

MAP11 (UniProt Q8WVR3)
Chain of UniProt Q8WVR3 (Q8WVR3 whole entry, looked up): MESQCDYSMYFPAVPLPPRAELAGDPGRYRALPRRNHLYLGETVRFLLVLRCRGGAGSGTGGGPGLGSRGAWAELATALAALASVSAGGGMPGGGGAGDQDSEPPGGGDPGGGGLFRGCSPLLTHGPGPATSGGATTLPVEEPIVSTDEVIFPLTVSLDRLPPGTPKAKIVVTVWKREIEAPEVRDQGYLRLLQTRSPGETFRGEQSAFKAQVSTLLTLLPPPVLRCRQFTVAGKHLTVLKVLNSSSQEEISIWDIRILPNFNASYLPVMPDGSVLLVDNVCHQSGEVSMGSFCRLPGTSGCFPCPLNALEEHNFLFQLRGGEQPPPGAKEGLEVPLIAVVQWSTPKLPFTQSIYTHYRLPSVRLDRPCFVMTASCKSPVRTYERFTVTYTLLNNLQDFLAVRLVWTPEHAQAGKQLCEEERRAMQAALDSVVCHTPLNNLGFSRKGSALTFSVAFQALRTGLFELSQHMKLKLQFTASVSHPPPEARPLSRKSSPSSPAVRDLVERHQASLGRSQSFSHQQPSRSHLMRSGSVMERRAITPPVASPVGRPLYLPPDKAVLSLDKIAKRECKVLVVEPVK
inactive: nilotinib -0.088 | [1] 0.002 | dasatinib 0.002 | [2] 0.021 | [3] -0.058 | quisinostat -0.026 | tipifarnib -0.063 | [4] 0.037 | [5] -0.014 | [6] -0.007

LARS2 (UniProt Q15031)
inactive: nilotinib -0.002 | [1] 0.048 | dasatinib -0.075 | [2] -0.008 | [3] 0.065 | quisinostat 0.028 | tipifarnib -0.085 | [4] 0.089 | [5] 0.044 | [6] -0.036

KSR1 (UniProt Q8IVT5)
inactive: nilotinib 0 | [1] -0.04 | dasatinib -0.106 | [2] 0.056 | [3] 0.057 | quisinostat -0.015 | tipifarnib -0.116 | [4] 0.069 | [5] 0.051 | [6] 0.003
